Measured values: PubChem BioAssay AID686978 (National Center for Advancing Translational Sciences (NCATS), 2013)
Hit rate of the full screen: of about 420,000 compounds, about 64,000 (15%) were called active. Inconclusive results (about 27%) are left out. These entries were drawn from the full list. Values without a mark were called inactive. Calls follow the shape of the dose curve; as a rule, active = well fitted inhibition curve with a large enough effect; inconclusive = small, poorly fitted or top-dose-only effect; inactive = flat fitted curve, though single readings scatter.

experiment: qHTS for Inhibitors of human tyrosyl-DNA phosphodiesterase 1 (TDP1): qHTS in cells in absence of CPT; conditions: DT40 Tdp1-/- hTDP1 cells, no CPT, ATP luminescence, 48 h; activity change, negative = growth inhibition: at 46.2 µM (top of the series); also: nearly all actives have a fitted effect of over 55% in size
Outline: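 Readout: luminescence from CellTiter-Glo after 30 min in the dark at RT. Cells: DT40 Tdp1-/- with stable hTDP1, 400/well. Exposure: compounds alone, ≥48 hr, 37 °C.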
% is scaled to controls: 0 for no effect and ±100 for the full control effect; potency is read from the fitted curve at half-maximal effect.

SMILES	activity change, negative = growth inhibition	Potency
Cc1c(Cl)c([N+](=O)[O-])nn1CCCC(=O)NC(C)c1ccccc1 (stereo unspecified)	-5.76%	
CCCCCN(C(=O)NC(=O)Nc1ccccc1OC)S(C)(=O)=O	-17.8%	
COc1ccc(C2CC(=O)C=C(NCC3CCCO3)C2)cc1 (stereo unspecified)	0.462%	
Cc1nc(C(F)(F)F)ccc1C(=O)N1CCC1(C)C(=O)NS(=O)(=O)c1ccccc1Cl (stereo unspecified)	4.11%	
CC1CCCN(S(=O)(=O)c2ccc(-c3ccc(=O)[nH]n3)o2)C1 (stereo unspecified)	-8.44%	
Cc1cccc(CNC(=O)c2cnn(-c3nccc(-c4ccccc4F)n3)c2C2CC2)n1	1.08%	
Cc1ccc2nc3n(c(=O)c2c1)CCC3	-1.96%	
CCOc1ccc(NC(=O)C/C(C)=N/NC(=O)Cc2cccs2)cc1	-1.31%	
O=C(CSCc1ccc([N+](=O)[O-])cc1)Nc1cccc(C(=O)Nc2ccccc2C(=O)O)c1	-1.66%	
N/C(=N\OC(=O)CCc1ccccc1)c1ccc(Cl)cc1	-18.2%	
COc1cc2nc(Cl)nc(NCCO)c2cc1OC	-16.5%	
Cc1cc(C)cc(OCC(=O)O/N=C(\N)Cc2ccc([N+](=O)[O-])cc2)c1	0.454%	
COC(=O)c1ccc(CN(c2ccccc2OC)S(=O)(=O)c2cccs2)o1		23.1 µM (active)
O=C(NCC1CCCO1)c1cc2c([nH]c3ccccc32)c(-c2ccc(F)cc2)n1 (stereo unspecified)		1.84 µM (active)
Cc1ccc(S(=O)(=O)NCC(=O)N(CC(=O)NCC2CCCO2)c2cccc(F)c2)cc1 (stereo unspecified)	-5.08%	
COc1ccc(C(=O)C2CCCN(C(=O)c3ccc(OC)o3)C2)c(C)c1 (stereo unspecified)		16.4 µM (active)

SMILES	activity change, negative = growth inhibition	Potency
COc1ccccc1S(=O)(=O)c1c(C)cc(C)[nH]c1=O	3.84%	
Cn1c(=O)n(C)c2cc(/C=N/NC(=O)c3cccc(Br)c3)ccc21	-24.1%	
N#Cc1ccc(CSc2nnc3ccccn23)cc1	-2.49%	
Cc1cc(Cl)ccc1NC(=S)NCCCN1CCCC1=O	3.78%	
COc1cc(CN2CCNC(=O)C2CC(=O)NCCc2ncccc2C)cc(OC)c1 (stereo unspecified)	-16%	
CCOC(=O)N1CCN(C(=S)Nc2ccc(C)cc2C)CC1	-0.122%	
O=C(NCC1CCN(Cc2ccccc2Cl)CC1)Nc1cccc(Cl)c1		18.4 µM (active)
COc1ccc(/C=N\NC(=O)c2sc(N)nc2C)cc1OC	-17.5%	
Cc1ccc(S(=O)(=O)CCC(=O)OCC(=O)NCCc2ccc(S(N)(=O)=O)cc2)cc1	0.283%	
Oc1ccc(/C=N/NC2=NCCCCC2)c(O)c1	4.82%	
N#CC1=C(N)Oc2cc(N)ccc2C1c1ccccc1 (stereo unspecified)		18.4 µM (active)
Cc1ccn2c(-c3csc(Nc4ccc(C(=O)O)cc4)n3)c(C)nc2c1	-20.6%	
COc1ccc(-c2csc(Nc3ccc(O)cc3)n2)cc1		6.51 µM (active)
COc1cccc(CNC(=O)CCCC(=O)Nc2cccc([N+](=O)[O-])c2)c1	-1.7%	
CC(Oc1ccc(F)cc1)C(=O)Nc1cc(S(=O)(=O)N2CCOCC2)ccc1N1CCN(C)CC1 (stereo unspecified)	-1.55%	
